In the library only some 11% were active in any assay of this set; here they are far more common.
BAZ2B block = BAZ2B (human) inhibition; Potency, µM (highest dose often 114 µM), for the others: at the highest dose activity change, negative = inhibition, usual class: inhibitors; 360,000 tested, 4.4% active; AID 504333; Q9UIF8; AlphaScreen BAZ2B-H3K14Ac peptide displacement; note: % is set by controls: 0 for no effect and ±100 for the full control effect; nearly all actives have a fitted effect of over 60% in size
Target sequence (Q9UIF8 whole entry, looked up): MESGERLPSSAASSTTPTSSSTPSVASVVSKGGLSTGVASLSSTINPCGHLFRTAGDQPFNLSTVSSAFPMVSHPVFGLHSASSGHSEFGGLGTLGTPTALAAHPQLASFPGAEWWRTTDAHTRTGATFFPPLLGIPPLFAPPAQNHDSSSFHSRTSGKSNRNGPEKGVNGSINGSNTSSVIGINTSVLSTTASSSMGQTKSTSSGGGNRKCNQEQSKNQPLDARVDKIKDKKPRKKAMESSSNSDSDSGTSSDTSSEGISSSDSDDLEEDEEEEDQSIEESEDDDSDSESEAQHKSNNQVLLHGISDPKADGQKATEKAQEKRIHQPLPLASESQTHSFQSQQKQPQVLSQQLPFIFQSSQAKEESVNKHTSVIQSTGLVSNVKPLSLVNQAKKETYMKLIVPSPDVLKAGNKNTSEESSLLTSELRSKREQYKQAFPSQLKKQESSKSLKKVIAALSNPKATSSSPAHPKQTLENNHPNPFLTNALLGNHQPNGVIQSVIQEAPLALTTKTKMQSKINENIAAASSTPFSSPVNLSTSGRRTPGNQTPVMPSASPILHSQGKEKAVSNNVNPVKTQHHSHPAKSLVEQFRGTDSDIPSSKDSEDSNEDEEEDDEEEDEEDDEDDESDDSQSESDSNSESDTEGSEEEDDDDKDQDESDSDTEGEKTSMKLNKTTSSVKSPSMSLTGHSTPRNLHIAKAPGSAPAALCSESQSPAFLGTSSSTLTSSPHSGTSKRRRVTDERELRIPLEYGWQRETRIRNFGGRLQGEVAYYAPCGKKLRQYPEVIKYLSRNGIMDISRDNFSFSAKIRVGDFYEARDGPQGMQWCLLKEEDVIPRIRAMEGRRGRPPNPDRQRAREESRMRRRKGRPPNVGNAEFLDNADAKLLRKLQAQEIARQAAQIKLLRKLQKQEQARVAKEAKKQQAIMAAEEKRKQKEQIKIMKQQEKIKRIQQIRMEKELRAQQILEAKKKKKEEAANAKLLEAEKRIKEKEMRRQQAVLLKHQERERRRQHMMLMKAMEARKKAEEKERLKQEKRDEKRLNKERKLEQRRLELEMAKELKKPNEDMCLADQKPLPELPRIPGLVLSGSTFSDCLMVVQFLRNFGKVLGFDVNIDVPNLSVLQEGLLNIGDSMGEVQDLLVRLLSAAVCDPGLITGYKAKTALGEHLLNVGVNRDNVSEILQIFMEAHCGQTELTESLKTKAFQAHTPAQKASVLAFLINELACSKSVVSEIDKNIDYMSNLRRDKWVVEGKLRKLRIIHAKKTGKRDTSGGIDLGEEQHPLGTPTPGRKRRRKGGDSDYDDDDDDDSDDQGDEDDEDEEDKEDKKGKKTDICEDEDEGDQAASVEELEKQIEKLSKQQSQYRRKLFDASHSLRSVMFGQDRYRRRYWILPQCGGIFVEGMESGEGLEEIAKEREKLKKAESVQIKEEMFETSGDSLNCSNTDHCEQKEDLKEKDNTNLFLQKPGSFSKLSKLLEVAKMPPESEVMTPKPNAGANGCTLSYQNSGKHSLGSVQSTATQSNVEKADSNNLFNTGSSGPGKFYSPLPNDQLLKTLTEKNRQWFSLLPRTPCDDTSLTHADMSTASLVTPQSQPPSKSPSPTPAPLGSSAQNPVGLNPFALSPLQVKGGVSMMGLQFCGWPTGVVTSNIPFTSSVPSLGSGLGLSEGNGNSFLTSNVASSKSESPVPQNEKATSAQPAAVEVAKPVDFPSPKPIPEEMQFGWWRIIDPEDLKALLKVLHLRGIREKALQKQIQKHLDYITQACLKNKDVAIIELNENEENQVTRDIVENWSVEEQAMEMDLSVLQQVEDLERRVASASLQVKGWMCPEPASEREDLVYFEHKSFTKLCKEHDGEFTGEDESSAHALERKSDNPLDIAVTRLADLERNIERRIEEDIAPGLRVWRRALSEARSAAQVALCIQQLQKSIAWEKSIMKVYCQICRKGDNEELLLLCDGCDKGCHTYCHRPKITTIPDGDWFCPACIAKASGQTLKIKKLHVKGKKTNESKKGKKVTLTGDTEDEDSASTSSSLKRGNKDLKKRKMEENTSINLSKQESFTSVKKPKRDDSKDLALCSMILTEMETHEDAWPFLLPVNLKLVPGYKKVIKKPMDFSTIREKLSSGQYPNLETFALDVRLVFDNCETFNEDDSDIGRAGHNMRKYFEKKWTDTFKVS
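AlphaScreen displacement: compounds (up to 110uM) incubated 30 min at room temperature with a preformed 50 nM BAZ2B/50 nM biotinylated H3K14Ac peptide complex in PBS pH 7.4 with Tween-20. Donor and acceptor beads at 10 ug/mL final added, 20 min light-protected before reading.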
JMJD2A Tudor = JMJD2A Tudor domain (human) inhibition; AlphaScreen JMJD2A-Tudor / H3K4me3 peptide binding; 390,000 tested, 4.4% active; Potency, µM (series often up to 114 µM), for inactives: at the top dose activity change, negative = inhibition, hits mostly inhibitors; O75164; AID 504339; note: % is set by controls: 0 for no effect and ±100 for the full control effect; nearly all actives have a fitted effect of over 50% in size
HP1b chromo inh = HP1-beta chromodomain-methylated histone interaction inhibition; Potency, µM (top dose mostly 114 µM), inactives show at the highest dose activity change, negative = inhibition, hits mostly inhibitors; AlphaScreen HP1-beta / biotin-H3K9me3 peptide binding; 390,000 tested, 0.56% active; P83916; note: nearly all actives have a fitted effect of over 70% in size
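AlphaScreen: HP1-beta (50 nM) preformed 30 min with biotin-H3(1-18)K9me3 peptide (50 nM) in PBS pH 7.4, 0.01% Tween-20. Compound added for 30 min at RT, then streptavidin donor/nickel chelate acceptor beads (10 ug/mL) for 30 min.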
G9a inh = G9a (human) methyltransferase inhibition. G9a H3K9 monomethylation, AlphaScreen, 2 h. Potency, µM (series often up to 102 µM), for the others: top-dose activity, negative = inhibition, actives largely listed as inhibitors. 350,000 tested, 8.8% active; note: % is set by controls: 0 for no effect and ±100 for the full control effect; nearly all actives have a fitted effect of over 75% in size
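Methyltransferase reactions run at room temperature for 2 h (20 nM enzyme, 500 nM biotin-H3K9 peptide, 20 uM SAM) after a 15 min compound preincubation; product detected by AlphaScreen beads and anti-H3K9me1 antibody.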
L3MBTL1 block = inhibitors of human L3MBTL1. AlphaScreen L3MBTL1–H3K9me1 peptide binding. Potency, µM (doses to about 57.1 µM), inactives show at the top dose activity, negative = inhibition, hits mostly inhibitors. 230,000 tested, 0.66% active; note: % is set by controls: 0 for no effect and ±100 for the full control effect; nearly all actives have a fitted effect of over 60% in size
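AlphaScreen proximity signal between nickel-chelate acceptor and streptavidin donor beads (final 10 ug/mL) reports binding of 50 nM L3MBTL1 to 75 nM biotin-H3 K9me1 peptide; complex incubated with compounds 30 min at room temperature; cefsulodin titration as control.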
Numbers without * were called inactive; ? = inconclusive; . = not tested or not shown; [ ] = dose if it differs, or a comment. Calls come from the whole dose curve; as a rule, active = well fitted inhibition curve with a large enough effect; inconclusive = small, poorly fitted or top-dose-only effect; inactive = no such curve, though single readings can be large or run the other way. Potency is the fitted concentration of half-maximal effect.

SMILES	BAZ2B block	JMJD2A Tudor	HP1b chromo inh	G9a inh	L3MBTL1 block
COc1ccccc1-c1noc(CCCC(=O)Nc2cc(C)ccc2C)n1	-27%	12%	47%	-4%[59 µM]	.
Cc1ccc(C(C)C)cc1OCCn1cncn1	79µM*	2.2µM*	50µM*	11µM*	7%
Cc1nn(CC(=O)NC2C(=O)N3C(C(=O)O)=C(CSc4nnnn4C)CSC23)cc1Br (stereo not given)	?	0%	49%	40µM*	.
Cc1ccc(-c2ccc(SCC(=O)N3CCCc4ccccc43)nn2)cc1	?	.	.	?	-10%
O=C(Nc1nc2ccccc2[nH]1)c1cccc(Cl)c1	0%	-15%	34%	.	-6%
O=C(O)CCc1ccc(-c2cccs2)n1-c1ccc(C(=O)O)cc1	-39%	?	8%	14µM*	-29%
CC(Sc1nncn1C)C(=O)Nc1ccc2ccccc2c1 (stereo not given)	7%	-16%	18%	8.9µM*	-10%
CC(=O)C1=C(C)Nc2ncnn2C1c1ccccc1OCc1ccccc1 (stereo not given)	-31%	9%	34%	-47%[59 µM]	23%[11.4 µM]
S=C(NCC1CCCO1)NC1CCCCC1 (stereo not given)	?	-21%	11%	50µM*	-18%
O=C(CSc1nnc(-c2ccc(S(=O)(=O)N3CCCC3)cc2)n1CC1CCCO1)NC1CC1 (stereo not given)	-7%	-3%	15%	50µM*	-2%
CCCCN(CCCC)S(=O)(=O)c1ccc(N2CCCC2=O)c([N+](=O)[O-])c1	.	32µM*	-8%	.	.
O=C(NCc1cccc(F)c1)c1ccccc1NC(=O)c1nsc2ccccc12	8%	-14%	11%[57 µM]	16%[59 µM]	.
COc1ccccc1OCc1cc(-c2ccccc2)no1	152%	131%	211%	178%	51%
Cc1cc(NC(=O)CSc2nc3c([nH]c4ccccc43)c(=O)n2-c2ccccc2)no1	2%	-6%	14%[57 µM]	14%[59 µM]	.
Cc1ccc(C)c(Nc2nc3c(S(=O)(=O)c4ccc(C(C)C)cc4)nnn3c3ccsc23)c1	79µM*	-15%	18%	-31%[59 µM]	.
CCc1ccc(NS(=O)(=O)c2ccc3[nH]cc(C(=O)N4CCc5ccccc54)c(=O)c3c2)cc1	?	?	?	50µM*	?
COC(=O)c1sc(S(=O)(=O)NCC(=O)O)c(C(=O)OC)c1C	?	-1%	8%	71µM*	4%
CC1(NC(=O)CCc2nc3sc4c(c3c(=O)[nH]2)CCCC4)CCS(=O)(=O)C1 (stereo not given)	79µM*	?	-16%	50µM*	?
COC(=O)c1nc(NC(=S)NC(=O)c2cccs2)sc1C	-28%	-25%	-10%	50µM*	.
COCCOCC(O)CN1CCN(c2ccccc2)CC1 (stereo not given)	50µM*	13µM*	-26%	?	.
Cc1cccc(NC(=O)CCC(=O)OCC(=O)c2ccc(Oc3ccc([N+](=O)[O-])cc3)cc2)c1	-4%	-19%	-4%	8.9µM*	2%
CCc1cc(C(c2ccccn2)N2CCN(C)CC2)c(NC(=O)c2ccccc2)s1 (stereo not given)	-36%	?	7%	40µM*	-5%
COc1ccccc1CCC(=O)N(CCC1=CCCCC1)c1c(N)n(Cc2ccccc2)c(=O)[nH]c1=O	5%	-14%	4%	50µM*	-6%
CCCN(CCO)Cc1ccc(Br)cc1	?	20µM*	?	8.9µM*	8%
Cc1nnc(NC(=O)c2ccc(S(=O)(=O)N3CCCCC3C)cc2)o1 (stereo not given)	15%	?	27%	.	.
SMILES	BAZ2B block	JMJD2A Tudor	HP1b chromo inh	G9a inh	L3MBTL1 block
CCCC(=O)OCCNc1cc(Sc2nccn2C)c2nonc2c1[N+](=O)[O-]	-25%	-16%	-32%	28µM*	-1%
CCOc1ccccc1NC(=O)CCS(=O)(=O)c1ccc2c(c1)CCN2C(C)=O	-20%	?	-3%	14%	.
Cc1cccn2c(=O)c3cc(C#N)c(=O)n(-c4nnc(SCc5ccccc5F)s4)c3nc12	0%	13%	58%	31%[59 µM]	.
CCn1c2ccccc2c2cc(CN3CCN(Cc4ccccc4F)CC3)ccc21	16µM*	4µM*	?	2µM*	.
COc1ccc(S(=O)(=O)N2CCOCC2)cc1NC(=O)Cc1coc2cc(C)c(C)cc12	-15%	-17%	27%	50µM*	.
CC(=C/c1ccccc1)/C=N/n1c(-c2ccncc2)n[nH]c1=S	?	10µM*	?	-119%	-3%[11.4 µM]
CCCCOC(=O)Nc1ccc(C(N)=O)cc1	-18%	2%	27%	7%[59 µM]	.
O=C(Nc1ccnn1C1CCN(Cc2cccc(F)c2F)CC1)C1CCCC1	-22%	-27%	5%	?	.
CCCCOC(=O)Nc1ccc(N2CCCCC2)cc1	?	28µM*	?	7.9µM*	-25%
CNC(=O)/C(C#N)=c1\s/c(=C/C(=O)OC)c(=O)n1-c1ccccc1	-3%	-14%	26%	13%[0.501 µM]	5%
c1cc(CNCCCN2CCOCC2)ccn1	-4%	-1%	36%	?	4%
COc1ccc(C)cc1NC(=O)NC(C)c1c(-n2cccc2)sc(C)c1C (stereo not given)	?	?	-10%	-27%[59 µM]	.
NCCCC[C@@H](C(=O)N1CCNCC1)n1cc([C@@H](N)CC(N)=O)nn1	?	-31%	17%	-11%[2.33 µM]	11%
COc1ccc2[nH]c3c(=O)n(Cc4ccc(C(=O)N5CCCCCC5)cc4)c(=S)[nH]c3c2c1	-37%	?	28%	?	4%
CCCc1nc(SCc2cc(=O)c3ccc(C)c(C)c3[nH]2)n[nH]1	16%	-14%	16%[57 µM]	56%[59 µM]	.
CC[n+]1ccccc1/C=C/Nc1ccccc1	-6%	-12%	38%	45µM*	-23%
CCOc1ccccc1CNS(=O)(=O)c1cc2c(cc1C)NC(=O)CO2	2%	-16%	44%[57 µM]	4%[59 µM]	.
C/C(=N\NC(=O)c1ccc(O)cc1)c1ccc2c(c1)Nc1ccccc1S2	50µM*	79µM*	-22%	16µM*	1%
CC(=O)Nc1nonc1NC(C)=O	10%	-1%	36%	-12%[59 µM]	-2%
CC(=O)Nc1ccc(Nc2ncnc3c2c(-c2ccccc2)cn3-c2ccc(C)c(Cl)c2)cc1	-12%	-29%	-2%	2%[59 µM]	.
COc1nccnc1NS(=O)(=O)c1ccc(NC(=O)c2ccc(F)cc2)cc1	-4%	-15%	-18%	10%	.
COc1ncc2nc(-c3ccccc3)c(=O)n(C)c2n1	.	.	.	9%[0.501 µM]	.

Bioassay records: PubChem, National Center for Advancing Translational Sciences (NCATS)
